Several values for one entry are separate records, joined by “and”; a condition that tells them apart may be missing. Equal entries are not always repeated. Unmarked numbers belong to inactive results. Records with an inconclusive call do not appear. Activity calls are given as the source filed them. Unless noted, calls follow the shape of the dose curve; as a rule, active = well fitted curve in either direction with a large enough effect (not every such curve was filed as active); inconclusive = small, poorly fitted or top-dose-only effect, or another doubt; inactive = flat fitted curve, though single readings scatter. Some results are limits rather than exact numbers.

Test [1] in a line: AP1 Signaling Pathway (AID 357).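 Also: ME-180 reporter cells stimulated with EGF at its EC50 level; % is scaled to controls: 0 for no effect and ±100 for the full control effect.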 As to conditions: ME-180 (cervical carcinoma) AP-1-bla reporter, EGF-induced, beta-lactamase ratio, 5 h; at 17.2 µM (top of the series) unless noted. A digest of the protocol: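 Beta-lactamase reporter under AP-1 response element, ME-180 background. Stimulus: EC50 EGF. Compound exposure 5 h, 37 °C. Detection: CCF4, 2.5 h RT, 460/530 nm. Values: AC50 from titration.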

Test [2] has as its target Cytochrome P450 1A2 (Homo sapiens) (UniProt P05177). The test can be described thus: p450-cyp1a2 (AID 410; calls by dose curve; also: potency is read from the fitted curve at half-maximal effect). A digest of the protocol:
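Human CYP1A2 (20nM) demethylated Luciferin-ME at its Km (100uM) in 100mM KPO4. After 10 min compound preincubation, NADPH regeneration ran the reaction 60 min at room temperature. Luciferin was read by luminescence, normalized to 57 uM furafylline.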

A short description of test [3]: Cell Viability - BJ (AID 421; calls by dose curve;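 also: potency is read from the fitted curve at half-maximal effect; cells exposed to compound for 40 hours at 37 °C before readout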). As to conditions: BJ fibroblast viability, qHTS. In a few lines: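 Normal human BJ foreskin fibroblasts, 1500/well in complete medium, treated 40 hr at 37 °C. Cellular ATP by CellTiter-Glo luminescence; normalized to DMSO and 100 uM tamoxifen, AC50 from Hill fit.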
Test [4] is described as follows: Cell Viability - Jurkat (AID 426;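 active = dose-dependent loss of cell ATP signal giving a full or clear fitted curve, ranked by lower potency value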; also: potency is read from the fitted curve at half-maximal effect). To be noted: qHTS. In a few lines:
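Jurkat (clone E6-1, human T-cell leukemia) cells, 5000/well in complete medium, were exposed to compound for 40 hr at 37 °C. Viability was read as intracellular ATP by CellTiter-Glo luminescence; AC50 came from Hill fits of concentration-response data.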
Background: Quantitative high-throughput screening tests each substance at several concentrations.

Test [5] is described as follows: Cell Viability - Hek293 (AID 427;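 active = compounds whose dose-response curve shows a full or clear partial loss of cell viability, called from curve shape rather than a numeric limit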;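 also: potency is read from the fitted curve at half-maximal effect; cells exposed to compound for 40 hours at 37 °C before reading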). To be noted: qHTS. In a few lines: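 HEK293 cells in complete medium were exposed to compound for 40 hr at 37 °C, then cellular ATP was read by CellTiter-Glo luminescence. Data were normalized to DMSO (basal) and 100 uM tamoxifen (100% inhibition), and AC50 came from Hill fits.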
Test [6] in a line: Cell Viability - HepG2 (AID 433; calls by dose curve;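 also: potency is read from the fitted curve at half-maximal effect; potency for ATP loss meaning cytotoxicity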). To be noted: qHTS. In a few lines: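 HepG2 hepatocellular carcinoma cells (1500/well) were treated with compounds for 40 h at 37 °C in complete medium; intracellular ATP was read by CellTiter-Glo luminescence. Data were normalized to DMSO and 100 uM tamoxifen, and AC50 came from Hill fits.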
The nature of test [7]: Cell Viability - MRC5 (AID 434; calls by dose curve;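 also: potency is read from the fitted curve at half-maximal effect; potency reflects cytotoxicity seen as loss of intracellular ATP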). To be noted: MRC5 lung fibroblast viability, qHTS. In a few lines: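 MRC5 normal human lung fibroblasts (1500/well) were treated with compounds for 40 hr at 37 °C in complete medium, and viable cells were measured as intracellular ATP by CellTiter-Glo luminescence. AC50 came from Hill fits, normalized to DMSO and 100 uM tamoxifen.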
The nature of test [8]: Cell Viability - SK-N-SH (AID 435; calls by dose curve;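 also: potency is read from the fitted curve at half-maximal effect; compound exposure lasted 40 h at 37 °C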). As to conditions: SK-N-SH neuroblastoma cell viability qHTS. In a few lines:
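SK-N-SH human neuroblastoma cells (1500/well) were exposed to compounds in complete medium for 40 h at 37 °C, and intracellular ATP was then measured by CellTiter-Glo luminescence. AC50 was taken from Hill fits, normalized to DMSO and 100 uM tamoxifen.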

Test [9] is described as follows: NFAT Signaling Pathway (AID 444).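 Also: carbachol stimulus at about its EC50 of 1 µM final; % is scaled to controls: 0 for no effect and ±100 for the full control effect.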 To be noted: Jurkat NFAT-bla M1, carbachol, beta-lactamase ratio, 5 h; at 17.2 µM (top of the series) unless noted. A digest of the protocol:
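Jurkat cells carrying an NFAT-driven β-lactamase reporter and co-transfected muscarinic M1 receptor were treated with compound plus carbachol (1 uM final, an EC50 level) for 5 h at 37 °C. CCF4 loading followed for 1 h at RT; 460/530 nm ratio gave %activity.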

For test [10], the target named is Mitogen-activated protein kinase 10 (Mus musculus) (UniProt Q61831). As to the kind of experiment: JNK3 AlphaScreen Assay (AID 530).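 Also: kinase came from lysate of stimulated human HepG2 cells; signal reports phosphorylation of biotinylated GST-cJun 1-79 at Ser73 with 10 µM ATP; % is scaled to controls: 0 for no effect and ±100 for the full control effect.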 In a few lines: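 JNK3 came from HepG2 lysates pre-activated with IL-1beta and TNF-alpha and phosphorylated biotinylated GST-cJun (1-79) at 10 uM ATP, pH 7.6, room temperature. Compounds were titrated. AlphaScreen signal used anti-phospho-cJun (Ser73) antibody.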
On the technique in general: In Alpha technology, singlet oxygen from a donor bead excites a nearby acceptor bead.

Test [11] can be described thus: Cell Viability - NIH 3T3 (AID 541; active = well fitted curve in the direction sought with a large enough effect; an effect the other way counts as inactive or inconclusive;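 also: plate controls were DMSO alone for no effect and tamoxifen positive control for full effect; nearly all actives have a fitted effect of over 25% in size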). To be noted: NIH 3T3 cell viability, qHTS; activity change, negative = cytotoxicity: at 92.2 µM (top of the series). A digest of the protocol: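 NIH 3T3 mouse embryo fibroblasts (1000 cells/well) were plated in complete medium and treated with compound for 40 hr at 37 °C. Viability was read as intracellular ATP by CellTiter-Glo luminescence; AC50 values came from Hill-equation fits of concentration-response data.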

Test [12] can be described thus: Cell Viability - HUV-EC-C (AID 542; active = well fitted curve in the direction sought with a large enough effect; an effect the other way counts as inactive or inconclusive; also: % is scaled to controls: 0 for no effect and ±100 for the full control effect; nearly all actives have a fitted effect of over 35% in size). In a few lines:
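HUV-EC-C normal human vascular endothelial cells, 1000 cells/well, pre-incubated 5 hr at 37 °C, then exposed to compounds for 40 hr at 37 °C in complete medium. Viability measured as intracellular ATP by CellTiter-Glo luminescence; AC50 from Hill fits.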

A short description of test [13]: Cell Viability - H-4-II-E (AID 543; active = well fitted curve in the direction sought with a large enough effect; an effect the other way counts as inactive or inconclusive; also: nearly all actives have a fitted effect of over 35% in size; also: potency is read from the fitted curve at half-maximal effect). In a few lines: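 Rat hepatoma H-4-II-E cells (1500/well) were plated, incubated 5 hr at 37 °C, then exposed to compounds for 40 hr at 37 °C. Cellular ATP was read by CellTiter-Glo luminescence; AC50 came from Hill-equation fits of concentration-response data.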
Test [14] can be described thus: Cell Viability - SH-SY5Y (AID 544; active = well fitted curve in the direction sought with a large enough effect; an effect the other way counts as inactive or inconclusive;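 also: 0% = DMSO alone and -100% = 100 µM tamoxifen; nearly all actives have a fitted effect of over 55% in size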). To be noted: SH-SY5Y neuroblastoma cell viability; viability change, negative = cytotoxic: at 92.2 µM (top of the series). A digest of the protocol: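 Human neuroblastoma SH-SY5Y cells (1500/well) in complete medium were exposed to compounds for 40 hr at 37 °C; intracellular ATP was then quantified by CellTiter-Glo luminescence after 20 min at room temperature. AC50 came from Hill-equation concentration-response fits.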

Test [15] is described as follows: Cell Viability - Renal Proximal Tubule (AID 545; active = well fitted curve in the direction sought with a large enough effect; an effect the other way counts as inactive or inconclusive; also: nearly all actives have a fitted effect of over 40% in size; also: potency is read from the fitted curve at half-maximal effect;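 as to activity change, negative = cytotoxicity: 0% = DMSO only and -100% = 100 µM tamoxifen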). In a few lines: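 Primary rat renal proximal tubule cells (1000/well) were treated with compounds for 40 hr at 37 °C in complete medium. Intracellular ATP was measured by CellTiter-Glo luminescence, and AC50 values came from Hill-equation fits of concentration-response data.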
Test [16] in a line: Cell Viability - Mesenchymal (AID 546; active = well fitted curve in the direction sought with a large enough effect; an effect the other way counts as inactive or inconclusive;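 also: cells exposed to compound for 40 hours before reading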; also: potency is read from the fitted curve at half-maximal effect;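 as to activity change, negative = cytotoxicity: 0% = DMSO only and -100% = 100 µM tamoxifen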). A digest of the protocol: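 Normal human renal glomerulus-derived kidney mesenchymal cells, 1000 per well in complete medium, were treated with compounds for 40 hr at 37 °C. Viability was read as intracellular ATP by CellTiter-Glo luminescence; AC50 values came from Hill-equation fits of qHTS concentration-response data.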
The target of test [17] is 3',5'-cyclic-AMP phosphodiesterase 4B (Homo sapiens) (UniProt Q07343). The test can be described thus: qHTS Assay for Inhibitors of PDE-IV (AID 607; active = well fitted activation curve with a large enough effect in the main read-out, with a control signal flat, not every such curve was filed as active; also: % of control where 0% means no effect). In a few lines: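 HEK293 ACTOne cells with CNG channel (1000/well), endogenous PDE4; membrane potential dye, compounds up to 22.9 uM final. Fluorescence Ex 535/Em 590; RO 20-1724 (100 uM final) as reference.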
Sequence of 3',5'-cyclic-AMP phosphodiesterase 4B (Homo sapiens) (Q07343 whole entry, looked up): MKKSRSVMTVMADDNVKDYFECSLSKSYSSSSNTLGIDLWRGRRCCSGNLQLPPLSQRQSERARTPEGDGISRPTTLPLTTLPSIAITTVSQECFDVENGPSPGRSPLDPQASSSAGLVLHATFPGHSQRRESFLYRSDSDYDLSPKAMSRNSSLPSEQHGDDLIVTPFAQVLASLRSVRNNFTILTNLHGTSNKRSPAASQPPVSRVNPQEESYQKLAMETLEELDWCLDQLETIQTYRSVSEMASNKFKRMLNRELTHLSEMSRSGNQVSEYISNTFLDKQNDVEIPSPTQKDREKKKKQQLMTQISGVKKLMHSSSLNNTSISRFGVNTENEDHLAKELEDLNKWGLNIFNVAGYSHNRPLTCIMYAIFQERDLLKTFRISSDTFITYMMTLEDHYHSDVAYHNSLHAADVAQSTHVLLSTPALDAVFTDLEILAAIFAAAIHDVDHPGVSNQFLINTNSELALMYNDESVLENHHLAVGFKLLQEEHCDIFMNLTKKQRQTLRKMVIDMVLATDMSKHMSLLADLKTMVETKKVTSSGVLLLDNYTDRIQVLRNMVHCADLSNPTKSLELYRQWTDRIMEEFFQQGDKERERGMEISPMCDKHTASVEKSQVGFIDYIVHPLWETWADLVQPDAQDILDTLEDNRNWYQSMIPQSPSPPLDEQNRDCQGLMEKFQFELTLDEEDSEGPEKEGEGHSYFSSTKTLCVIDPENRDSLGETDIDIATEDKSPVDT
Test [18] is described as follows: Cellular Toxicity (caspase-3) HepG2 (AID 654; active = well fitted curve in the direction sought with a large enough effect; an effect the other way counts as inactive or inconclusive;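 also: cells exposed to compound for 16 hours before reading; 0% = DMSO alone and 100% = caspase signal from 100 µM tamoxifen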). A digest of the protocol: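 HepG2 cells (1500/well) in complete medium were treated with compounds for 16 hr at 37 °C. Caspase-3/7 activity was then read as luminescence from peptide-aminoluciferin cleavage. AC50 came from Hill fits, normalized to DMSO and 100 uM tamoxifen.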
Test [19] deals with Glucocorticoid receptor (Homo sapiens) (UniProt P04150). The test can be described thus: GR-GFP Redistribution (AID 450;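 active = compounds whose dose series gives a full or clear partial fitted curve of increased nuclear translocation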; also: potency is read from the fitted curve at half-maximal effect). As to conditions: U2OS GR-GFP nuclear translocation, laser cytometry, 2 h.
Sequence of Glucocorticoid receptor (Homo sapiens) (P04150 whole entry, looked up): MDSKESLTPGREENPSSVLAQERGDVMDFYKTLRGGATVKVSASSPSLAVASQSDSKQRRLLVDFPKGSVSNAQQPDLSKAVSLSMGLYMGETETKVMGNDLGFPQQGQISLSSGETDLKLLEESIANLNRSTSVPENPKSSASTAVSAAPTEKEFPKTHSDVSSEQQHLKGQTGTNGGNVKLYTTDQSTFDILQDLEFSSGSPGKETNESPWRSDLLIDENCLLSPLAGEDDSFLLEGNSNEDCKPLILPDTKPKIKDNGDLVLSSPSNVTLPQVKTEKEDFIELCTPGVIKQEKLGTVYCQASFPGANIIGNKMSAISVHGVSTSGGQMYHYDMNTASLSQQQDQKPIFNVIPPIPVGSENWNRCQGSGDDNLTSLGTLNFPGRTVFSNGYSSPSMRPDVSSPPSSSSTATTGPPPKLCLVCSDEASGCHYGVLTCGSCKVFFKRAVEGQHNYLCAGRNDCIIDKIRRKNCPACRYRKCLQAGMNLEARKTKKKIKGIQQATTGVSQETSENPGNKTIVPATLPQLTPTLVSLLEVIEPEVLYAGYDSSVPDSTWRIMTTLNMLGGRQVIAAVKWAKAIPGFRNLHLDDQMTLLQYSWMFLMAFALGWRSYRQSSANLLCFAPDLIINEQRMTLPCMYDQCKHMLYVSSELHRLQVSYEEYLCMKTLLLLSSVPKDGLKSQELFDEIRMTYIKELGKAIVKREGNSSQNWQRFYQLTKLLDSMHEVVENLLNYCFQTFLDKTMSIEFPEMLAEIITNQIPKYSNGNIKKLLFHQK

Sequence of Cytochrome P450 1A2 (Homo sapiens) (P05177 whole entry, looked up): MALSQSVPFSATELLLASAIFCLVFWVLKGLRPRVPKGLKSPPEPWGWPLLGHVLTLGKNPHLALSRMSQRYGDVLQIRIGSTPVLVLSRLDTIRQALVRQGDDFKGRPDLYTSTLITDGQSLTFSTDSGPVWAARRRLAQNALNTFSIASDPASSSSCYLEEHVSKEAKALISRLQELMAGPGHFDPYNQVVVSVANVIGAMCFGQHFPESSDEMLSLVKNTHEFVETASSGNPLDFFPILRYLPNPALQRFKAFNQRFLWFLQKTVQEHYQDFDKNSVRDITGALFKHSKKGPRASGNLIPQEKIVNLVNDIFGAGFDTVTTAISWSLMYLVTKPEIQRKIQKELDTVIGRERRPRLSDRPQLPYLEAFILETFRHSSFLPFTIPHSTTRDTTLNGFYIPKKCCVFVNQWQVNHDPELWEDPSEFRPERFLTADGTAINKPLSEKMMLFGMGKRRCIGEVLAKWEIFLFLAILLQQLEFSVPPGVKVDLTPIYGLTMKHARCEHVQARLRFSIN

As to `Cc1ncc([N+](=O)[O-])n1CCO`, the activity change, negative = inhibition in test [1] was 7.25% and 11.7%; in [9], -4.16% and -8.01%. For the same compound, the Potency result in test [2], in test [10], in test [12], in test [13], in [14] and in test [15] was “inactive” each time. In addition, the Potency result in test [16] and in test [18] was “inactive” throughout. In addition, the Potency in test [3], in [4], in [5], in test [6], in test [7] and in test [8] was more than 92 µM in each case. Besides, the activity change, negative = cytotoxicity in test [11] was -7.75%. The compound was classed as inactive in test [17].
As for `NNC(=O)c1ccncc1`, the activity change, negative = inhibition in [1] was 11.8% and 7.05%; in test [9], -9.4% and 6.65%. For the same compound, the Potency was 6.31 µM (active) in [2]; more than 92 µM in test [3]; more than 92 µM in test [4]; more than 92 µM in test [5]; more than 92 µM in [6]; more than 92 µM in [7]. In addition, the Potency in test [8] was more than 92 µM; in [19], more than 20.6 µM. Besides, the Potency result in test [10], in test [12], in [13], in [14], in test [15] and in test [16] was “inactive” in each case. Further, in [18], the Potency entry was “inactive”. Moreover, the activity change, negative = cytotoxicity in test [11] is -5.93%. Further, the call in [17] was inactive.
In the case of `COc1cnc(NS(=O)(=O)c2ccc(N)cc2)nc1`, the activity change, negative = inhibition is -7.19% in [1] and -4.83% in [9]. For the same compound, the Potency entry in test [2] and in test [10] was “inactive” each time. In addition, the Potency in [19] was more than 20.6 µM. Further, the result in test [17] was inactive.
In the case of `CC(C)(Sc1cc(C(C)(C)C)c(O)c(C(C)(C)C)c1)Sc1cc(C(C)(C)C)c(O)c(C(C)(C)C)c1`, the activity change, negative = inhibition in test [1] was 1.37%; in test [9] it was 10.7%. The Potency in [19] was more than 20.6 µM. Besides, the Potency entry in test [10] is “inactive”. Further, the compound was classed as inactive in test [17].
As to `Clc1ccccc1CN1CCc2sccc2C1`, the activity change, negative = inhibition in test [1] is -15.6% and -18.3%. The Potency result in test [10] was “inactive”.
`CC[C@H](C)C(=O)O[C@H]1C[C@@H](C)C=C2C=C[C@H](C)[C@H](CC[C@@H]3C[C@@H](O)CC(=O)O3)[C@H]21`: the activity change, negative = inhibition in [1] was -19.5%. For the same compound, the Potency was more than 92 µM in [3]; more than 92 µM in test [5]; more than 92 µM in test [7]; more than 20.6 µM in [19]; 7.94 µM (active) in [13]; 2 µM (active) in test [15]. The Potency in test [16] was 7.94 µM (active). In addition, the Potency entry in test [10] and in [12] was “inactive” throughout. The activity change, negative = cytotoxicity in test [11] is -92.8% (active).
For the compound `Nc1nc(F)nc2c1ncn2[C@@H]1O[C@H](CO)[C@@H](O)[C@@H]1O`, the activity change, negative = inhibition in [1] was -4.13%. Besides, in [19], the Potency is more than 20.6 µM.
Consider `N[C@@H](C(=O)N[C@@H]1C(=O)N2C(C(=O)O)=C(Cl)CS[C@H]12)c1ccccc1`, for which the activity change, negative = inhibition in test [1] was 0.208%; in [9], 7.31%. Moreover, the Potency in [19] was more than 20.6 µM.
On to `C[C@]12C=CC(=O)C=C1CC[C@@H]1[C@@H]2C(=O)C[C@@]2(C)[C@H]1CC[C@]2(O)C(=O)CO`, for which the Potency in test [3], in [4], in test [5], in [6], in test [7] and in [8] was more than 92 µM in each case. Moreover, the Potency result in test [10], in [12], in [13], in test [14], in [15] and in test [16] was “inactive” throughout. Moreover, in [18], the Potency entry was “inactive”. Besides, in test [11], the activity change, negative = cytotoxicity was -17%.
For the compound `O=C(O)c1cn(C2CC2)c2cc(N3CCNCC3)c(F)cc2c1=O`, the activity change, negative = inhibition in [1] is 3.13%; in [9], 6.31%. For the same compound, in test [10], the Potency result is “inactive”.
As to `CCn1cc(C(=O)O)c(=O)c2cc(F)c(N3CCNCC3)cc21`, the activity change, negative = inhibition in test [1] was -6.52% and 0.998%; in test [9], 1.51% and 17.3%. The Potency in [19] is more than 20.6 µM. The Potency entry in [10] is “inactive”. Besides, the call in [17] was inactive.
In the case of `NC(N)=NC(N)=NCCc1ccccc1`, the activity change, negative = inhibition is 5.09% and 3.64% in test [1]; -2.75% and 12.2% in [9]. The Potency in [4] was more than 92 µM; in test [5], more than 92 µM; in test [7] it was more than 92 µM; in test [8], more than 92 µM; in test [19], more than 20.6 µM. Besides, the Potency result in [10], in test [12], in [14], in [15], in test [16] and in test [18] was “inactive” each time. For the same compound, the compound was called inactive in test [17].
For the compound `C1CCC(C(CC2CCCCN2)C2CCCCC2)CC1` (centres undefined), the activity change, negative = inhibition in [1] was 22.4%. For the same compound, the Potency in [19] was more than 20.6 µM.
In the case of `O=S(=O)(c1cccc2cnccc12)N1CCCNCC1`, the activity change, negative = inhibition in [9] is -20.4%.
Turning to `O=C(O)c1cccnc1`, the Potency entry in [2] and in test [10] was “inactive” each time. The activity change, negative = inhibition in test [9] was -4.12%. Moreover, in test [17], the call was inactive.

Source of the values: PubChem BioAssay (NCATS).
